The campaign covered roughly 52,000 compounds. About 1,700 (3.3%) were called active. Rule as the data show it: active = survival mostly below about 52% (no sharp cut-off); inactive = mostly above about 56%. The list comes from a sample in which actives are over-represented; it also holds similar structures and randomly drawn compounds.
System: Wild type
Assay: growth inhibition of S. aureus wild type versus tarO mutant, primary screen, teichoic acid synthesis inhibitors, RN4220, OD600 (AID 463173)
Conditions: S. aureus RN4220 wild type/DeltatarO growth, OD600, 18 h, active compounds read low, screened at 18.75 µg/mL (by protocol)

Row | Structure (SMILES) | survival
1 | Cc1cccc(N2CCN(CCNC(=O)Nc3ccc(Cl)cc3)CC2)c1C | 87% (inactive)
2 | CCOc1ccc(NC(=O)Cn2c(=O)n(Cc3ccc(C(=O)NCc4ccc5c(c4)OCO5)cc3)c(=O)c3ccccc32)cc1 | 98% (inactive)
3 | CC1(C)CC2(C=CC(=O)CC2)CCO1 (centres undefined) | 96% (inactive)
4 | Cc1cc(OCC(=O)Nc2cc(-c3nc4ncccc4o3)ccc2C)ccc1Cl | 88% (inactive)
5 | CC(=O)Nc1ccc(NC(=O)C2CCN(c3c(NC(C)=O)c(C)nn3-c3ccccc3)CC2)cc1 | 63% (inactive)
6 | O=C(CN1C(=O)S/C(=C\c2ccco2)C1=O)CN1C(=O)S/C(=C\c2ccco2)C1=O | 113% (inactive)
7 | CSc1ccc(CCNC(=O)CCc2c(C)nc3ncnn3c2C)cc1 | 71% (inactive)
8 | O=S(=O)(c1ccc(-c2csc(=Nc3ccc(F)cc3)n2CCCCCCO)cc1)N1CCCC1 | 55% (inactive)
9 | Cc1nn(-c2ccc(F)cc2)c(-n2cccc2)c1C(=O)NCCc1ccc(Cl)cc1 | 54% (inactive)
10 | Fc1ccc(Nc2c(-c3ccco3)nc3ccccn23)cc1 | 69% (inactive)
11 | CC1CCCN(c2nc(-c3ccccc3O)nc3ccccc23)C1 (centres undefined) | -3% (active)
12 | CCCCN(C)CC(O)Cn1cc(/C=C/C(=O)c2ccc(C)cc2)c2ccccc21 (centres undefined) | 15% (active)
13 | CCOc1ccc(C(=O)NCC(c2ccco2)S(=O)(=O)c2ccc(C)cc2)cc1 (centres undefined) | 85% (inactive)
14 | CCOc1ccc(Cn2c(CNS(=O)(=O)c3ccc([N+](=O)[O-])cc3)nc3cccnc32)cc1 | 87% (inactive)
15 | CCCn1cnc2cc(NCc3ccc(OC)cc3OC)ccc21 | 63% (inactive)
16 | Cc1c(C(=O)NCc2ccccc2Br)oc2c1-c1[nH]ncc1CC2 | 82% (inactive)
17 | O=S(=O)(c1ccccc1)c1nc(-c2ccccc2F)oc1N1CCOCC1 | 77% (inactive)
18 | Cc1cccc(C(=O)NCC(c2ccc3c(c2)OCO3)N2CCN(c3ccccc3F)CC2)c1 (centres undefined) | 70% (inactive)
19 | O=C(Nc1cc(-c2nc3ccccc3o2)ccc1Cl)c1sc2c([N+](=O)[O-])cccc2c1Cl | 96% (inactive)
20 | COCc1nc2ccccc2n1CCOc1cccc(C)c1 | 53% (inactive)
21 | CC(CNC(=O)c1csc2c1CCCCC2)c1ccccc1 (centres undefined) | 0% (active)
22 | CCC(C)Nc1sc(S(=O)(=O)CC)nc1S(=O)(=O)c1ccc(C)cc1 (centres undefined) | 78% (inactive)
23 | COc1cccc2sc(N3CCN(C(=O)CS(=O)(=O)c4ccc(Cl)cc4)CC3)nc12 | -6% (active)
24 | COc1ccc(-n2nc3cc(C)c(NC(=O)COc4cccc(C)c4)cc3n2)cc1 | 78% (inactive)

Source: PubChem BioAssay AID463173 (ICCB-Longwood Screening Facility, Harvard Medical School, 2010)
